The AC50 is the midpoint of the concentration-response curve, whichever way the signal moves.

The values below come from PubChem BioAssay (EPA / NIEHS).

Activity calls are given as the source filed them. The calls were made as follows: active = hit-call score of the fitted dose curve at least 0.9, where 1 is the maximum; inactive = score below 0.9.

Read-out in assay [1]: TIMP metallopeptidase inhibitor 1 (TIMP1), TIMP1 (gene 7076)
Description: BSK_hDFCGF_TIMP1: BioMAP Diversity Plus: hDFCGF Assay for TIMP metallopeptidase inhibitor 1 (TIMP1) Biomarker Activity (AID 2283062). The conditions noted are these: primary human foreskin fibroblasts; actives raise or lower the signal. The gist of the method: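 Fibroblasts from human foreskin are treated with test chemical and harvested at 24 h. TIMP-1 is quantified by ELISA, and gain or loss of signal is scored against DMSO.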

Read-out in assay [2]: Monokine induced gamma interferon (MIG), CXCL9 (gene 4283)
Description: BSK_hDFCGF_MIG: BioMAP Diversity Plus: hDFCGF Assay for Monokine induced gamma interferon (MIG) Biomarker Activity (AID 2283063). Conditions: primary human foreskin fibroblasts; actives raise or lower the signal. The gist of the method: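 MIG signal, determined by ELISA, reflects 24 h chemical exposure of human skin primary fibroblasts. DMSO serves as negative control and baseline.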

Read-out in assay [3]: Matrix Metallopeptidase 1 (MMP1), MMP1 (gene 4312)
In words: BSK_hDFCGF_MMP1: BioMAP Diversity Plus: hDFCGF Assay for Matrix Metallopeptidase 1 (MMP1) Biomarker Activity (AID 2283064). The conditions noted are these: primary human foreskin fibroblasts; actives raise or lower the signal. The gist of the method: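 MMP1 levels quantified by ELISA 24 h after dosing human dermal fibroblast cultures, with parallel SRB total-protein staining for overt cytotoxicity. Data fitted in both directions against DMSO baseline.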

Read-out in assay [4]: Vascular cell adhesion molecule 1 (VCAM1), VCAM1 (gene 7412)
In words: BSK_hDFCGF_VCAM1: BioMAP Diversity Plus: hDFCGF Assay for Vascular cell adhesion molecule 1 (VCAM1) Biomarker Activity (AID 2283065). Conditions: primary human foreskin fibroblasts; actives raise or lower the signal. In outline:
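Cells are dosed, cultured for 24 h, then VCAM-1 is quantified by ELISA; signal increases and decreases are both fitted relative to DMSO.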

Read-out in assay [5]: Plasminogen activator inhibitor-1 (PAI1), SERPINE1 (gene 5054)
In words: BSK_hDFCGF_PAI1: BioMAP Diversity Plus: hDFCGF Assay for Plasminogen activator inhibitor-1 (PAI1) Biomarker Activity (AID 2283066). Conditions: primary human foreskin fibroblasts; actives raise or lower the signal. The gist of the method:
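ELISA readout of PAI-1 from primary human skin fibroblast cultures, 24 h after compound addition. Gain or loss of signal was fitted bidirectionally against DMSO baseline.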

Read-out in assay [6]: Intercellular Adhesion Molecule 1 (ICAM1), ICAM1 (gene 3383)
In words: BSK_KF3CT_ICAM1: BioMAP Diversity Plus: KF3CT Assay for Intercellular Adhesion Molecule 1 (ICAM1) Biomarker Activity (AID 2283067). The conditions noted are these: primary human keratinocytes with fibroblasts; actives raise or lower the signal. The gist of the method:
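Dose the keratinocyte/fibroblast co-culture, wait 24 h, measure ICAM-1 by ELISA, then fit increases or decreases against DMSO. Cytotoxicity is checked in parallel cultures by SRB total-protein staining.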

Read-out in assay [7]: Interferon-gamma inducible Protein 10 (IP10), CXCL10 (gene 3627)
Description: BSK_KF3CT_IP10: BioMAP Diversity Plus: KF3CT Assay for Interferon-gamma inducible Protein 10 (IP10) Biomarker Activity (AID 2283068). The conditions noted are these: primary human keratinocytes with fibroblasts; actives raise or lower the signal. In outline:
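KF3CT co-culture (keratinocytes + foreskin fibroblasts), 24 h compound, IP-10 by ELISA; bidirectional fit vs DMSO baseline.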

Assay [8] is described as follows: BSK_KF3CT_SRB: Viability Assessment in the BioMAP Diversity Plus: KF3CT Assay (AID 2283069). Conditions: primary human keratinocytes with fibroblasts. In outline: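 Cytotoxicity was gauged by SRB staining (0.1% SRB, 10% TCA fixation, 560 nm) of parallel cultures at 24 h. The cells were primary human skin keratinocytes co-cultured with fibroblasts, and activity was fitted in both directions against DMSO.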

Read-out in assay [9]: Interleukin-1 alpha (IL1a), IL1A (gene 3552)
In words: BSK_KF3CT_IL1a: BioMAP Diversity Plus: KF3CT Assay for Interleukin-1 alpha (IL1a) Biomarker Activity (AID 2283070). Conditions: primary human keratinocytes with fibroblasts; actives raise or lower the signal. The gist of the method:
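IL-1a was detected by ELISA 24 h after chemical treatment of a co-culture of human skin keratinocytes and foreskin fibroblasts. Gain or loss of signal was fitted against the DMSO baseline.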

Read-out in assay [10]: TIMP metallopeptidase inhibitor 2 (TIMP2), TIMP2 (gene 7077)
In words: BSK_KF3CT_TIMP2: BioMAP Diversity Plus: KF3CT Assay for TIMP metallopeptidase inhibitor 2 (TIMP2) Biomarker Activity (AID 2283071). Conditions: primary human keratinocytes with fibroblasts; actives raise or lower the signal. In outline:
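ELISA readout of TIMP-2 in keratinocyte plus foreskin fibroblast co-cultures (human skin primary cells), 24 h post-dose. Gain or loss of signal fitted relative to DMSO.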

Read-out in assay [11]: Transforming growth factor beta 1 (TGFb1), TGFB1 (gene 7040)
Description: BSK_KF3CT_TGFb1: BioMAP Diversity Plus: KF3CT Assay for Transforming growth factor beta 1 (TGFb1) Biomarker Activity (AID 2283072). Conditions: primary human keratinocytes with fibroblasts; actives raise or lower the signal. The gist of the method: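 Read-out: ELISA for TGF-b1 in keratinocyte/foreskin fibroblast human skin co-culture, 24 h after dosing; bidirectional curve fit vs DMSO baseline; gain or loss of signal scored.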

Read-out in assay [12]: C-C motif chemokine 2 (Homo sapiens) (UniProt P13500)
Description: BSK_KF3CT_MCP1: BioMAP Diversity Plus: KF3CT Assay for Monocyte Chemoattractant Protein 1 (MCP1/CCL2) Biomarker Activity (AID 2283073). Conditions: primary human keratinocytes with fibroblasts; actives raise or lower the signal. In outline:
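Keratinocytes and foreskin fibroblasts were co-cultured, dosed with chemical, and sampled 24 h later. MCP-1 was quantified by ELISA, and the endpoint was analyzed with bidirectional fitting using DMSO as negative control.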

Read-out in assay [13]: Matrix Metallopeptidase 9 (MMP9), MMP9 (gene 4318)
Description: BSK_KF3CT_MMP9: BioMAP Diversity Plus: KF3CT Assay for Matrix Metallopeptidase 9 (MMP9) Biomarker Activity (AID 2283074). Conditions: primary human keratinocytes with fibroblasts; actives raise or lower the signal. In outline:
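MMP-9 quantified by ELISA after 24 h chemical treatment of primary human skin keratinocyte/fibroblast co-cultures; gain or loss fitted against DMSO, with parallel SRB staining (0.1% SRB, 560 nm) for overt cytotoxicity.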

Read-out in assay [14]: CD40, CD40 (gene 958)
Description: BSK_LPS_CD40: BioMAP Diversity Plus: LPS Assay for CD40 Biomarker Activity (AID 2283076). The conditions noted are these: primary human HUVEC with PBMC; actives raise or lower the signal. In outline:
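CD40 signal, measured by ELISA, is fitted in both directions relative to DMSO vehicle. The system is an LPS-driven human vascular primary co-culture of endothelial cells and PBMC, sampled 24 h after compound addition.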

Read-out in assay [15]: E-selectin (Homo sapiens) (UniProt P16581)
Description: BSK_LPS_Eselectin: BioMAP Diversity Plus: LPS Assay for Eselectin Biomarker Activity (AID 2283077). Conditions: primary human HUVEC with PBMC; actives raise or lower the signal. In outline:
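Signal of E-selectin, detected by ELISA, served as the endpoint; cells were umbilical vein endothelium with PBMC, read 24 h after treatment. DMSO defined baseline, and both increases and decreases were fitted.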

Read-out in assay [16]: Interleukin-8 (IL8), CXCL8 (gene 3576)
In words: BSK_LPS_IL8: BioMAP Diversity Plus: LPS Assay for Interleukin-8 (IL8) Biomarker Activity (AID 2283078). The conditions noted are these: primary human HUVEC with PBMC; actives raise or lower the signal. In outline:
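Endothelial cells and PBMC from human donors are co-cultured, treated with chemicals and LPS, then assayed for IL-8 by ELISA after 24 h. Parallel SRB staining (0.1% SRB after 10% TCA fixation, 560 nm) flags cytotoxicity.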

The nature of assay [17]: BSK_LPS_SRB: Viability Assessment in the BioMAP Diversity Plus: LPS Assay (AID 2283079).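 Also: total protein by sulforhodamine B absorbance as a cytotoxicity measure; measured one day after compound addition; fitted in both directions against DMSO so loss or gain of signal counts.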 The conditions noted are these: primary human HUVEC with PBMC. In outline:
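Overt cytotoxicity was gauged by sulforhodamine B total-protein staining in a primary human vascular endothelial and mononuclear cell co-culture 24 h post-dosing. Activity was fitted in both directions relative to DMSO.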

Read-out in assay [18]: Interleukin-1 alpha (IL1a), IL1A (gene 3552)
Description: BSK_LPS_IL1a: BioMAP Diversity Plus: LPS Assay for Interleukin-1 alpha (IL1a) Biomarker Activity (AID 2283080). Conditions: primary human HUVEC with PBMC; actives raise or lower the signal. The gist of the method:
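Measured: IL-1 alpha via ELISA at 24 h in LPS-activated human umbilical vein endothelium–PBMC co-culture. Baseline: DMSO, bidirectional fitting.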

Read-out in assay [19]: Monocyte Chemoattractant Protein-1 (MCP1), CCL2 (gene 6347)
Description: BSK_LPS_MCP1: BioMAP Diversity Plus: LPS Assay for Monocyte Chemoattractant Protein-1 (MCP1) Biomarker Activity (AID 2283081). The conditions noted are these: primary human HUVEC with PBMC; actives raise or lower the signal. The gist of the method: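 LPS-stimulated HUVEC/PBMC co-culture; chemical, 24 h; MCP-1 by ELISA; bidirectional fit vs DMSO; cytotoxicity via SRB (0.1% stain, 10% TCA fix, 560 nm) in parallel wells.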

Chain of E-selectin (Homo sapiens) (P16581 whole entry, looked up): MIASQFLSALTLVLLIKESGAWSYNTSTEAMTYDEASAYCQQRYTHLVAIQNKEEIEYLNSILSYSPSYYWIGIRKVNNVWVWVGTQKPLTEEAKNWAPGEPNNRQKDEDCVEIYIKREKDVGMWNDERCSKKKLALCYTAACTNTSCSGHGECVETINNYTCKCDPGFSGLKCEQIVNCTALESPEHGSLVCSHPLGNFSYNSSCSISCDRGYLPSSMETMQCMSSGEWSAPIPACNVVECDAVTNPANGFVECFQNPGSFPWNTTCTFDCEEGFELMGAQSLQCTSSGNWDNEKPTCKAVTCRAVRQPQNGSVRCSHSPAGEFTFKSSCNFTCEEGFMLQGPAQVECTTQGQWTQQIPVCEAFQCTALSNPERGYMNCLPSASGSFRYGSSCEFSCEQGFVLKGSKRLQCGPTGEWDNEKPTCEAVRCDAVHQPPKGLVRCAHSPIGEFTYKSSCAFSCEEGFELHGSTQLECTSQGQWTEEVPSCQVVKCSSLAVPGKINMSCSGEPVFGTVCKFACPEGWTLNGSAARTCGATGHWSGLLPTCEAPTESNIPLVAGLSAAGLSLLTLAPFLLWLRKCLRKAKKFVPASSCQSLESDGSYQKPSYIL

In the case of `C[C@]12CC[C@@H]3c4ccc(O)cc4CC[C@H]3[C@@H]1CCC2=O`, the outcome in assay [1], in assay [2], in assay [3], in assay [4], in assay [5] and in [6] was inactive. Further, the outcome in assay [7], in assay [8], in assay [9], in assay [10], in assay [11] and in assay [12] was inactive. Moreover, the outcome in assay [13], in assay [14], in [16], in assay [17], in assay [18] and in assay [19] was inactive. Moreover, the AC50 in assay [15] was 0.122 µM (active).

Regarding `Oc1ccccc1`, the result in assay [1], in assay [2], in assay [3], in assay [4], in [5] and in assay [6] was inactive. The result in assay [7], in assay [8], in assay [9], in assay [10], in assay [11] and in assay [12] was inactive. Moreover, the outcome in assay [13], in assay [14], in assay [15], in assay [16], in assay [17] and in assay [18] was inactive. Besides, the result in assay [19] was inactive.

For the compound `CCO[Si](CCCNC(N)=O)(OCC)OCC`, the result in assay [1], in assay [2], in assay [3], in [4], in [5] and in [6] was inactive. The result in assay [7], in [8], in assay [9], in assay [10], in assay [11] and in [12] was inactive. In addition, the outcome in assay [13], in assay [14], in assay [15], in assay [16], in assay [17] and in assay [18] was inactive. In addition, the result in assay [19] was inactive.
